NALP3 yeast inh: NALP3 inhibition in yeast. Yeast reconstituted NLRP3/ASC/caspase-1, beta-gal luminescence, 24 h. inhibition, % at 10 µM. 0.39% of 330,000 active;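 active = inhibition of 50% or more; inactive = inhibition below 50%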;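 note: plate controls were induced DMSO wells for no effect and uninduced yeast grown without galactose for full effect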
tim10-1 inh: growth inhibitors of tim10-1 mutant yeast; 2.2% of 330,000 active; S. cerevisiae tim10-1 ts strain growth, BacTiter-Glo, 24 h; inhibition, % at 20 µM; AID 463190;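 active = inhibition of at least 40%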;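 note: mutant grown at 25 °C; 0% = DMSO wells with yeast and 100% = wells holding no yeast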
TIM10 inh: inhibits growth of TIM10 yeast strain; S. cerevisiae TIM10 strain growth, BacTiter-Glo luminescence, 24 h; AID 463195; inhibition, % at 10 µM; 1.4% of 330,000 active;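 active = inhibition of 40% or more at the single tested concentration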;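 note: wild-type TIM10 isogenic control strain grown at permissive 25 °C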
V-ATPase pH: yeast V-ATPase proton transport regulation by pHLuorin; 0.37% of 350,000 active; response, % at 10 µM; S. cerevisiae, pHLuorin cytosolic pH fluorescence; in the data active = response mostly above about 7.3%, no sharp cut-off; inactive = mostly below about 5.4%; note: actives read high
NALP1 inh: inhibitors of NALP1 inflammasome in yeast | AID 2071 | S. cerevisiae NALP1/ASC/caspase-1 growth, X-gal OD620, 72 h | inhibition, % at 10 µM | 0.61% of 280,000 active; in the data active = inhibition mostly above about 24%, no sharp cut-off; inactive = mostly below about 32%
tim23-1 inh: tim23-1 yeast growth inhibition; S. cerevisiae tim23-1 growth, BacTiter-Glo luminescence, 24 h; 1.3% of 330,000 active; inhibition, % at 20 µM;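 active = growth inhibition of the mutant yeast at or above 50%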;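 note: temperature-sensitive mutant grown at 25 °C; plate controls were DMSO-treated mutant yeast for no effect and medium wells lacking yeast for full effect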
tim10-1 confirm: confirmation of tim10-1 mutant yeast growth inhibitors; shares compounds with tim10-1 inh; S. cerevisiae tim10-1 ts strain growth, BacTiter-Glo, 24 h; inhibition, % at 20 µM; 56% of 7,400 active;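 active = inhibition of yeast growth at or above a set limit in either of two repeat tests at 20 µM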;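 note: tim10-1 mutant grown at permissive 25 °C to find synthetic lethal compounds; 0% = DMSO yeast wells and 100% = medium wells without yeast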
TIM10 conf: TIM10 yeast growth inhibition, confirmed; shares compounds with TIM10 inh; S. cerevisiae tim10 strain growth, BacTiter-Glo luminescence, 24 h; inhibition, % at 10 µM; 63% of 4,600 active; AID 463215;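 active = inhibition of yeast growth at or above a set limit in either of two replicates at 10 µM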;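 note: this counterscreen used the strain with wild-type TIM10; 0% = yeast with DMSO and 100% = medium wells lacking yeast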
tim23-1 conf: confirmation of tim23-1 mutant yeast growth inhibitors; shares compounds with tim23-1 inh; S. cerevisiae tim23-1 growth, BacTiter-Glo luminescence, 24 h; inhibition, % at 20 µM; 83% of 4,400 active;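 active = inhibition above about 39% in either of two replicate wells at 20 µM, limit read from the data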;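 note: temperature-sensitive tim23-1 mutant grown at 25 °C; 0% = DMSO wells with yeast and 100% = medium wells without yeast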
Active calls of the source: *; nt = no result shown. In the library only some 4.2% were active in any assay of this set; here they are far more common.

SMILES | NALP3 yeast inh | tim10-1 inh | TIM10 inh | V-ATPase pH | NALP1 inh | tim23-1 inh | tim10-1 confirm | TIM10 conf | tim23-1 conf
O=c1[nH]c(Sc2ccc([N+](=O)[O-])cc2[N+](=O)[O-])nc2ccccc12 | 15.5 | 44.7* | 29.1 | 1.3 | nt | 68.4* | 37.8* | nt | 52.5*
Cc1cc(=O)[nH]c(SCC(=O)N2CCN(C(=O)c3ccco3)CC2)n1 | -3.8 | -4.3 | -1.4 | -3.0 | nt | 7.7 | nt | nt | nt
O=Cc1ccc(Sc2nnc(-c3ccccc3)o2)c([N+](=O)[O-])c1 | 23.2 | 47.7* | 42.4* | 0.3 | 4.1 | 55.0* | 35.3* | 18.3 | 58.0*
Cc1ccccc1N=Cc1c(O)n(-c2nccs2)c(=O)c2ccccc12 | 13.3 | 47.9* | 47.1* | 1.8 | 31.6 | 59.4* | 47.0* | 45.6* | 56.0*
CCN1/C(=C/c2ccc3cc(C)cc(C)c3[n+]2CC)Sc2cc(C)ccc21 | nt | nt | nt | 8.6 | 6.6 | nt | nt | nt | nt
Cc1nn(Cc2ccccc2)c(C)c1C(=O)OCC(=O)c1cc(C)n(C2CC2)c1C | 5.9 | 39.5 | 31.9 | 4.9 | 12.5 | 43.6 | nt | nt | nt
COc1ccc(C(C[N+](=O)[O-])c2c(C)cc3ccccn23)cc1 (centres undefined) | 13.7 | 30.1 | 8.7 | 3.9 | -2.4 | 46.8 | nt | nt | nt
O=C(/C=C/c1ccccc1)CC(O)(c1ccccc1)C(F)(F)C(F)F (centres undefined) | 37.9 | 44.2* | 24.3 | -4.1 | 6.6 | 55.6* | 41.2* | nt | 31.5
Cn1ccsc1=NC(=O)c1ccc([N+](=O)[O-])o1 | 28.2 | 50.1* | -82.2 | 0.4 | 7.0 | 57.2* | 24.2 | nt | 57.5*
O=C(NC1CCN(C(=S)Nc2ccc(Cl)cc2)CC1)c1ccco1 | 15.5 | 1.3 | -19.4 | -0.6 | -4.7 | 9.8 | nt | nt | nt
COc1cc(N=c2ssnc2Cl)cc(OC)c1 | 16.1 | 55.3* | 32.6 | 10.0 | -2.9 | 76.1* | 58.1* | nt | 79.4*
CC[C@H]1C/C=C\Cc2ccccc2[C@H](C(=O)C[C@@H](O)CC(C)=O)OC1=O | 1.4 | 17.5 | 2.7 | -3.4 | nt | 15.1 | nt | nt | nt
COc1cccc(/C=C2\SC(=S)N(CCCC(=O)N3CCCC3)C2=O)c1 | 23.2 | 41.9* | 33.0 | 0.9 | 3.7 | 57.9* | 23.4 | nt | 51.4*
Cc1ccc(-c2nnc(NC(=O)CCS(=O)(=O)c3ccc(F)cc3)o2)c(C)c1 | 11.1 | -6.7 | -15.2 | -2.7 | nt | -12.3 | nt | nt | nt
O=C(Nc1ccc2c(c1)OCO2)Nc1cnccn1 | 10.0 | -3.5 | -11.5 | -1.1 | 11.0 | 10.8 | nt | nt | nt
Cc1ccc(C(=O)Nc2nc3ccccc3s2)s1 | 45.1 | 6.3 | 25.9 | 1.3 | 0.2 | 19.1 | nt | nt | nt
COc1ccc(/C=C2\SC(=O)NC2=S)cc1OC | 20.5 | 40.8* | 32.7 | -0.4 | -0.1 | 51.6* | 37.0* | nt | 48.1*
CN(C)S(=O)(=O)c1cccc(NC(=S)Nc2cc(Cl)cc(Cl)c2)c1 | 14.9 | 58.2* | 60.5* | 1.2 | 16.3 | 51.7* | 36.0* | 23.2 | 44.5*
Oc1c(Br)cc(Cl)cc1C=Nc1ccccc1Br | 4.1 | 45.9* | 38.1 | -8.4 | 33.4 | 84.1* | 25.2 | nt | 78.7*
COc1ccc2nc(NC(=O)c3ccoc3C)sc2c1 | 34.8 | 58.1* | 46.5* | -3.6 | nt | 55.1* | 59.1* | 31.8* | 61.1*
N/C(=N\OC(=O)c1cc(-c2ccccc2)nc2ccccc12)c1ccc(Cl)cc1 | -13.8 | 59.1* | 89.1* | -0.3 | -5.9 | 69.8* | 44.2* | 86.6* | 42.3*
CC1=CC(=O)C=C(C)C1=NOc1ccccc1[N+](=O)[O-] | 1.8 | 77.9* | 72.2* | 2.9 | 25.5 | 65.6* | 75.7* | 18.2 | 83.2*
Oc1c(Br)cc(Br)cc1/C=N/c1nccs1 | 13.3 | 46.3* | 29.5 | 0.5 | nt | 75.1* | 33.9* | nt | 89.5*
